# Experimental data: publication PMC11006913
# Substitutions are numbered along the chain they refer to.
# Experiments:
# Test in all cases: PBM; 200 nM protein, PBS
# Settings in all cases: dsDNA, one strand shown
# [1] = target: HOXB9 (Homo sapiens, UniProt P17482 171-250, T197M)
# [2] = target: ALX4 (Homo sapiens, UniProt Q9H161 200-286)
# [3] = target: T1, PAX4 (Homo sapiens, UniProt O43316 9-242, R200K)
# T1 sequence: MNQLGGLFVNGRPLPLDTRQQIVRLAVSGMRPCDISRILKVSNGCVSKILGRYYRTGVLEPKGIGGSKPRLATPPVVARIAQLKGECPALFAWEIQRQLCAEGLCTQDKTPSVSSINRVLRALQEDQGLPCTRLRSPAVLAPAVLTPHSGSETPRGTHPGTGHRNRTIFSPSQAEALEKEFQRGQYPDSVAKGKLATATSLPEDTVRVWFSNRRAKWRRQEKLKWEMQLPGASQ
# [4] = target: PRRX1 (Homo sapiens, UniProt P54821 80-166, F113S)
# Sequence of PRRX1 (Homo sapiens, UniProt P54821 80-166, F113S) (P54821 80-166 F113S): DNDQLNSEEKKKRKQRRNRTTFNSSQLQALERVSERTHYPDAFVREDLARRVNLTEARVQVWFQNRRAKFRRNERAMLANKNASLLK
# [5] = target: T2, PAX4 (Homo sapiens, UniProt O43316 9-242)
# T2 sequence: T1 sequence with K192R
# [6] = target: HOXB6 (Homo sapiens, UniProt P17509 132-218, K202E)
# Sequence of HOXB6 (P17509 132-218 K202E): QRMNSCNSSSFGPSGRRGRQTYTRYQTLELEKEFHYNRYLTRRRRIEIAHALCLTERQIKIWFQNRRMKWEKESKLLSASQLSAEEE
# [7] = target: ALX4 (Homo sapiens, UniProt Q9H161 200-286, Q225E)
# Sequence of ALX4 (Homo sapiens, UniProt Q9H161 200-286, Q225E) (Q9H161 200-286 Q225E): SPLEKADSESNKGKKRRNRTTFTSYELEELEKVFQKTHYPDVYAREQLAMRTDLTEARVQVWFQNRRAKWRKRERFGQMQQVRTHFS
# [8] = target: ALX1 (Homo sapiens, UniProt Q15699 118-204, L144V)
# Sequence of ALX1 (Homo sapiens, UniProt Q15699 118-204, L144V) (Q15699 118-204 L144V): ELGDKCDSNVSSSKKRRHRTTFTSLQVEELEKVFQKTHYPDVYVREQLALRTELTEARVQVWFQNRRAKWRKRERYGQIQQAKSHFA
# [9] = target: ALX3 (Homo sapiens, UniProt O95076 139-225, N203Q)
# Sequence of ALX3 (Homo sapiens, UniProt O95076 139-225, N203Q) (O95076 139-225 N203Q): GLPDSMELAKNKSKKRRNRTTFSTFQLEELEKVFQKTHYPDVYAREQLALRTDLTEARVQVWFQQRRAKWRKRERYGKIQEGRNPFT
# [10] = target: T3, PAX4 (Homo sapiens, UniProt O43316 9-242, R200Q)
# T3 sequence: T1 sequence with K192Q
# [11] = target: T4, PAX4 (Homo sapiens, UniProt O43316 9-242, F177V)
# T4 sequence: T1 sequence with F169V, K192R
# [12] = target: ALX3 (Homo sapiens, UniProt O95076 139-225)
# Sequence of ALX3 (Homo sapiens, UniProt O95076 139-225) (O95076 139-225): as the sequence (O95076 139-225 N203Q) above, with Q65N counted along it
# [13] = target: T5, PAX4 (Homo sapiens, UniProt O43316 9-242, F177Y)
# T5 sequence: T1 sequence with F169Y, K192R
# [14] = target: ALX3 (Homo sapiens, UniProt O95076 139-225, L168Q)
# Sequence of ALX3 (Homo sapiens, UniProt O95076 139-225, L168Q) (O95076 139-225 L168Q): as the sequence (O95076 139-225 N203Q) above, with L30Q, Q65N counted along it
# [15] = target: HOXC9 (Homo sapiens, UniProt P31274 178-260, R222W)
# Sequence of HOXC9 (Homo sapiens, UniProt P31274 178-260, R222W) (P31274 178-260 R222W): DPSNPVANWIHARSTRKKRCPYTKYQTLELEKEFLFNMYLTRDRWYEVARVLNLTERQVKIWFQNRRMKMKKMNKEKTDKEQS
# [16] = target: ALX3 (Homo sapiens, UniProt O95076 139-225, L168V)
# Sequence of ALX3 (Homo sapiens, UniProt O95076 139-225, L168V) (O95076 139-225 L168V): as the sequence (O95076 139-225 N203Q) above, with L30V, Q65N counted along it
# [17] = target: HESX1 (Homo sapiens, UniProt Q9UBX0 95-180, F115L)
# Sequence of HESX1 (Q9UBX0 95-180 F115L): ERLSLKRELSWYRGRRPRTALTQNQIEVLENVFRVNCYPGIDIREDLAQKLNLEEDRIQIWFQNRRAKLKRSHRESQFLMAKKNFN
# [18] = target: T6, PAX4 (Homo sapiens, UniProt O43316 9-242, R227W)
# T6 sequence: T1 sequence with K192R, R219W
# [19] = target: ALX3 (Homo sapiens, UniProt O95076 139-225, N203S)
# Sequence of ALX3 (Homo sapiens, UniProt O95076 139-225, N203S) (O95076 139-225 N203S): as the sequence (O95076 139-225 N203Q) above, with Q65S counted along it
# [20] = target: PRRX1 (Homo sapiens, UniProt P54821 80-166)
# Sequence of PRRX1 (Homo sapiens, UniProt P54821 80-166) (P54821 80-166): as the sequence (P54821 80-166 F113S) above, with S34F counted along it
# [21] = target: HOXB9 (Homo sapiens, UniProt P17482 171-250)
# Sequence of HOXB9 (Homo sapiens, UniProt P17482 171-250) (P17482 171-250): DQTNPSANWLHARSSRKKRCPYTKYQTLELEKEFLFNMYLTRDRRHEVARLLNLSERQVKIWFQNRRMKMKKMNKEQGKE
# [22] = target: MSX2 (Homo sapiens, UniProt P35548 130-214, R199I)
# Sequence of MSX2 (Homo sapiens, UniProt P35548 130-214, R199I) (P35548 130-214 R199I): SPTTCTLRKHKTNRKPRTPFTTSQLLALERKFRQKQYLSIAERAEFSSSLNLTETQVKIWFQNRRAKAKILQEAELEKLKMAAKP
# [23] = target: MSX2 (Homo sapiens, UniProt P35548 130-214)
# Sequence of MSX2 (Homo sapiens, UniProt P35548 130-214) (P35548 130-214): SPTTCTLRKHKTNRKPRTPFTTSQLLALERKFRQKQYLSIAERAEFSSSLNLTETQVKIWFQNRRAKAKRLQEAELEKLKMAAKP
# [24] = target: HOXB9 (Homo sapiens, UniProt P17482 171-250, R186Q)
# Sequence of HOXB9 (Homo sapiens, UniProt P17482 171-250, R186Q) (P17482 171-250 R186Q): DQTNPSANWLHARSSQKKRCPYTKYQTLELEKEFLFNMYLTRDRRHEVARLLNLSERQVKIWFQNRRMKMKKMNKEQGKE
# [25] = target: MSX2 (Homo sapiens, UniProt P35548 130-214, F161Y)
# Sequence of MSX2 (Homo sapiens, UniProt P35548 130-214, F161Y) (P35548 130-214 F161Y): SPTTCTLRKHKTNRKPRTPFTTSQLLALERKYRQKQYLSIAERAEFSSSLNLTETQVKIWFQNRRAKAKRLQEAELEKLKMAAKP
# [26] = target: HOXC9 (Homo sapiens, UniProt P31274 178-260, K195R)
# Sequence of HOXC9 (Homo sapiens, UniProt P31274 178-260, K195R) (P31274 178-260 K195R): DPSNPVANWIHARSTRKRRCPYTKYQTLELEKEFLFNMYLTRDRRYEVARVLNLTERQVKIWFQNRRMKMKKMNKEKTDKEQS
# [27] = target: HOXC9 (Homo sapiens, UniProt P31274 178-260)
# Sequence of HOXC9 (Homo sapiens, UniProt P31274 178-260) (P31274 178-260): as the sequence (P31274 178-260 R222W) above, with W45R counted along it
# [28] = target: HOXC9 (Homo sapiens, UniProt P31274 178-260, R193K)
# Sequence of HOXC9 (Homo sapiens, UniProt P31274 178-260, R193K) (P31274 178-260 R193K): as the sequence (P31274 178-260 R222W) above, with R16K, W45R counted along it
# [29] = target: ALX1 (Homo sapiens, UniProt Q15699 118-204, L144R)
# Sequence of ALX1 (Homo sapiens, UniProt Q15699 118-204, L144R) (Q15699 118-204 L144R): as the sequence (Q15699 118-204 L144V) above, with V27R counted along it
# [30] = target: ALX1 (Homo sapiens, UniProt Q15699 118-204)
# Sequence of ALX1 (Homo sapiens, UniProt Q15699 118-204) (Q15699 118-204): as the sequence (Q15699 118-204 L144V) above, with V27L counted along it
# [31] = target: HOXA7 (Homo sapiens, UniProt P31268 116-202)
# Sequence of HOXA7 (Homo sapiens, UniProt P31268 116-202) (P31268 116-202): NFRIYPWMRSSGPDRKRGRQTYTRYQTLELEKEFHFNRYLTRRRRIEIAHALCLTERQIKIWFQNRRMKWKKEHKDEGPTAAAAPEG
# [32] = target: HOXA7 (Homo sapiens, UniProt P31268 116-202, W177C)
# Sequence of HOXA7 (Homo sapiens, UniProt P31268 116-202, W177C) (P31268 116-202 W177C): as the sequence (P31268 116-202) above, with W62C counted along it
# [33] = target: HOXC10 (Homo sapiens, UniProt Q9NYD6 254-340)
# Sequence of HOXC10 (Homo sapiens, UniProt Q9NYD6 254-340) (Q9NYD6 254-340): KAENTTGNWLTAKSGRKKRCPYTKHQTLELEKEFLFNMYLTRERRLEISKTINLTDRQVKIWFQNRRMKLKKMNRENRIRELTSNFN
# [34] = target: HOXC10 (Homo sapiens, UniProt Q9NYD6 254-340, K271E)
# Sequence of HOXC10 (Homo sapiens, UniProt Q9NYD6 254-340, K271E) (Q9NYD6 254-340 K271E): as the sequence (Q9NYD6 254-340) above, with K18E counted along it
# [35] = target: VAX1 (Homo sapiens, UniProt Q5SQQ9 86-172)
# Sequence of VAX1 (Homo sapiens, UniProt Q5SQQ9 86-172) (Q5SQQ9 86-172): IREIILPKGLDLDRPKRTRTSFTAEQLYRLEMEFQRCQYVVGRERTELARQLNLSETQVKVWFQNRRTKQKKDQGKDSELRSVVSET
# [36] = target: VAX1 (Homo sapiens, UniProt Q5SQQ9 86-172, T142I)
# Sequence of VAX1 (Homo sapiens, UniProt Q5SQQ9 86-172, T142I) (Q5SQQ9 86-172 T142I): as the sequence (Q5SQQ9 86-172) above, with T57I counted along it
# [37] = target: VAX1 (Homo sapiens, UniProt Q5SQQ9 86-172, K157R)
# Sequence of VAX1 (Homo sapiens, UniProt Q5SQQ9 86-172, K157R) (Q5SQQ9 86-172 K157R): as the sequence (Q5SQQ9 86-172) above, with K72R counted along it
# [38] = target: HOXD13 (Homo sapiens, UniProt P35453 263-343, T313R)
# Sequence of HOXD13 (Homo sapiens, UniProt P35453 263-343, T313R) (P35453 263-343 T313R): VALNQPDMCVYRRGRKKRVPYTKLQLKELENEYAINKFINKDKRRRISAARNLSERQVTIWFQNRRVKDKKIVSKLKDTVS
# [39] = target: HOXD13 (Homo sapiens, UniProt P35453 263-343)
# Sequence of HOXD13 (Homo sapiens, UniProt P35453 263-343) (P35453 263-343): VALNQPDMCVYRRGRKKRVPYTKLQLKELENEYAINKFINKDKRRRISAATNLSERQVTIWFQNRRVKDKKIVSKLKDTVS
# [40] = target: HOXD13 (Homo sapiens, UniProt P35453 263-343, T313A)
# Sequence of HOXD13 (Homo sapiens, UniProt P35453 263-343, T313A) (P35453 263-343 T313A): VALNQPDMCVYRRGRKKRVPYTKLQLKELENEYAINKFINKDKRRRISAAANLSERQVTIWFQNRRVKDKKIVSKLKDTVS
# Sequence of HOXB9 (Homo sapiens, UniProt P17482 171-250, T197M) (P17482 171-250 T197M): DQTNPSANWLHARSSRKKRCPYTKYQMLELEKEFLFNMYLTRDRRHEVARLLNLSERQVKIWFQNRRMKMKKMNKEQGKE
# Sequence of ALX4 (Homo sapiens, UniProt Q9H161 200-286) (Q9H161 200-286): as the sequence (Q9H161 200-286 Q225E) above, with E26Q counted along it
sequence,measurement,setting,value
ATAAATTA,binding signal,[1],"9.96 upbm affinity estimate (log intensity, higher = more binding, comparable within an allelic series)"
same,binding signal,[2],"13.6 upbm affinity estimate (log intensity, higher = more binding, comparable within an allelic series)"
same,binding signal,[3],"11.7 upbm affinity estimate (log intensity, higher = more binding, comparable within an allelic series)"
same,binding signal,[4],"11.2 upbm affinity estimate (log intensity, higher = more binding, comparable within an allelic series)"
same,binding signal,[5],"12.2 upbm affinity estimate (log intensity, higher = more binding, comparable within an allelic series)"
same,binding signal,[6],"10 upbm affinity estimate (log intensity, higher = more binding, comparable within an allelic series)"
same,binding signal,[7],"12.6 upbm affinity estimate (log intensity, higher = more binding, comparable within an allelic series)"
same,binding signal,[8],"11.4 upbm affinity estimate (log intensity, higher = more binding, comparable within an allelic series)"
same,binding signal,[9],"8.61 upbm affinity estimate (log intensity, higher = more binding, comparable within an allelic series)"
same,binding signal,[10],"11.8 upbm affinity estimate (log intensity, higher = more binding, comparable within an allelic series)"
same,binding signal,[11],"10.7 upbm affinity estimate (log intensity, higher = more binding, comparable within an allelic series)"
same,binding signal,[12],"12.3 upbm affinity estimate (log intensity, higher = more binding, comparable within an allelic series)"
same,binding signal,[13],"11 upbm affinity estimate (log intensity, higher = more binding, comparable within an allelic series)"
same,binding signal,[14],"10.2 upbm affinity estimate (log intensity, higher = more binding, comparable within an allelic series)"
same,binding signal,[15],"11 upbm affinity estimate (log intensity, higher = more binding, comparable within an allelic series)"
same,binding signal,[16],"9.72 upbm affinity estimate (log intensity, higher = more binding, comparable within an allelic series)"
same,binding signal,[17],"7.82 upbm affinity estimate (log intensity, higher = more binding, comparable within an allelic series)"
same,binding signal,[18],"11 upbm affinity estimate (log intensity, higher = more binding, comparable within an allelic series)"
same,binding signal,[19],"8.71 upbm affinity estimate (log intensity, higher = more binding, comparable within an allelic series)"
same,binding signal,[20],"13.3 upbm affinity estimate (log intensity, higher = more binding, comparable within an allelic series)"
AGCCGCAG,binding signal,[1],"8.34 upbm affinity estimate (log intensity, higher = more binding, comparable within an allelic series)"
same,binding signal,[3],"9.2 upbm affinity estimate (log intensity, higher = more binding, comparable within an allelic series)"
same,binding signal,[5],"9.21 upbm affinity estimate (log intensity, higher = more binding, comparable within an allelic series)"
same,binding signal,[21],"8.11 upbm affinity estimate (log intensity, higher = more binding, comparable within an allelic series)"
same,binding signal,[22],"9.46 upbm affinity estimate (log intensity, higher = more binding, comparable within an allelic series)"
same,binding signal,[10],"9.21 upbm affinity estimate (log intensity, higher = more binding, comparable within an allelic series)"
same,binding signal,[11],"9.11 upbm affinity estimate (log intensity, higher = more binding, comparable within an allelic series)"
same,binding signal,[23],"9.43 upbm affinity estimate (log intensity, higher = more binding, comparable within an allelic series)"
same,binding signal,[13],"9.12 upbm affinity estimate (log intensity, higher = more binding, comparable within an allelic series)"
same,binding signal,[24],"8.24 upbm affinity estimate (log intensity, higher = more binding, comparable within an allelic series)"
same,binding signal,[25],"9.5 upbm affinity estimate (log intensity, higher = more binding, comparable within an allelic series)"
same,binding signal,[18],"9.18 upbm affinity estimate (log intensity, higher = more binding, comparable within an allelic series)"
CCCAGGCC,binding signal,[1],"8.39 upbm affinity estimate (log intensity, higher = more binding, comparable within an allelic series)"
same,binding signal,[26],"9.5 upbm affinity estimate (log intensity, higher = more binding, comparable within an allelic series)"
same,binding signal,[21],"8.27 upbm affinity estimate (log intensity, higher = more binding, comparable within an allelic series)"
same,binding signal,[27],"9.64 upbm affinity estimate (log intensity, higher = more binding, comparable within an allelic series)"
same,binding signal,[8],"6.55 upbm affinity estimate (log intensity, higher = more binding, comparable within an allelic series)"
same,binding signal,[28],"9.51 upbm affinity estimate (log intensity, higher = more binding, comparable within an allelic series)"
same,binding signal,[29],"6.47 upbm affinity estimate (log intensity, higher = more binding, comparable within an allelic series)"
same,binding signal,[24],"8.29 upbm affinity estimate (log intensity, higher = more binding, comparable within an allelic series)"
same,binding signal,[15],"9.62 upbm affinity estimate (log intensity, higher = more binding, comparable within an allelic series)"
same,binding signal,[30],"6.28 upbm affinity estimate (log intensity, higher = more binding, comparable within an allelic series)"
AATAATAA,binding signal,[1],"9.97 upbm affinity estimate (log intensity, higher = more binding, comparable within an allelic series)"
same,binding signal,[31],"10.8 upbm affinity estimate (log intensity, higher = more binding, comparable within an allelic series)"
same,binding signal,[6],"10 upbm affinity estimate (log intensity, higher = more binding, comparable within an allelic series)"
same,binding signal,[9],"8.58 upbm affinity estimate (log intensity, higher = more binding, comparable within an allelic series)"
same,binding signal,[15],"11.1 upbm affinity estimate (log intensity, higher = more binding, comparable within an allelic series)"
same,binding signal,[32],"8.85 upbm affinity estimate (log intensity, higher = more binding, comparable within an allelic series)"
CTGCTCCC,binding signal,[1],"8.68 upbm affinity estimate (log intensity, higher = more binding, comparable within an allelic series)"
same,binding signal,[33],"10.1 upbm affinity estimate (log intensity, higher = more binding, comparable within an allelic series)"
same,binding signal,[21],"8.67 upbm affinity estimate (log intensity, higher = more binding, comparable within an allelic series)"
same,binding signal,[34],"10.1 upbm affinity estimate (log intensity, higher = more binding, comparable within an allelic series)"
same,binding signal,[35],"7.16 upbm affinity estimate (log intensity, higher = more binding, comparable within an allelic series)"
same,binding signal,[24],"8.65 upbm affinity estimate (log intensity, higher = more binding, comparable within an allelic series)"
same,binding signal,[36],"7.2 upbm affinity estimate (log intensity, higher = more binding, comparable within an allelic series)"
same,binding signal,[37],"7.01 upbm affinity estimate (log intensity, higher = more binding, comparable within an allelic series)"
CTCACGGC,binding signal,[1],"8.44 upbm affinity estimate (log intensity, higher = more binding, comparable within an allelic series)"
same,binding signal,[33],"10 upbm affinity estimate (log intensity, higher = more binding, comparable within an allelic series)"
same,binding signal,[21],"8.41 upbm affinity estimate (log intensity, higher = more binding, comparable within an allelic series)"
same,binding signal,[22],"9.58 upbm affinity estimate (log intensity, higher = more binding, comparable within an allelic series)"
same,binding signal,[9],"7.72 upbm affinity estimate (log intensity, higher = more binding, comparable within an allelic series)"
same,binding signal,[34],"10 upbm affinity estimate (log intensity, higher = more binding, comparable within an allelic series)"
same,binding signal,[23],"9.43 upbm affinity estimate (log intensity, higher = more binding, comparable within an allelic series)"
same,binding signal,[12],"7.47 upbm affinity estimate (log intensity, higher = more binding, comparable within an allelic series)"
same,binding signal,[14],"7.78 upbm affinity estimate (log intensity, higher = more binding, comparable within an allelic series)"
same,binding signal,[24],"8.46 upbm affinity estimate (log intensity, higher = more binding, comparable within an allelic series)"
same,binding signal,[16],"7.81 upbm affinity estimate (log intensity, higher = more binding, comparable within an allelic series)"
same,binding signal,[25],"9.43 upbm affinity estimate (log intensity, higher = more binding, comparable within an allelic series)"
same,binding signal,[19],"7.72 upbm affinity estimate (log intensity, higher = more binding, comparable within an allelic series)"
ACCGGCAG,binding signal,[1],"8.5 upbm affinity estimate (log intensity, higher = more binding, comparable within an allelic series)"
same,binding signal,[4],"9.27 upbm affinity estimate (log intensity, higher = more binding, comparable within an allelic series)"
same,binding signal,[21],"8.43 upbm affinity estimate (log intensity, higher = more binding, comparable within an allelic series)"
same,binding signal,[22],"9.63 upbm affinity estimate (log intensity, higher = more binding, comparable within an allelic series)"
same,binding signal,[38],"9.44 upbm affinity estimate (log intensity, higher = more binding, comparable within an allelic series)"
same,binding signal,[39],"9.57 upbm affinity estimate (log intensity, higher = more binding, comparable within an allelic series)"
same,binding signal,[23],"9.62 upbm affinity estimate (log intensity, higher = more binding, comparable within an allelic series)"
same,binding signal,[40],"9.67 upbm affinity estimate (log intensity, higher = more binding, comparable within an allelic series)"
same,binding signal,[24],"8.48 upbm affinity estimate (log intensity, higher = more binding, comparable within an allelic series)"
same,binding signal,[25],"9.59 upbm affinity estimate (log intensity, higher = more binding, comparable within an allelic series)"
same,binding signal,[20],"9.41 upbm affinity estimate (log intensity, higher = more binding, comparable within an allelic series)"
